Measurements taken from PubChem BioAssay AID1546 (The Scripps Research Institute Molecular Screening Center, 2009).
The list shows a part of the results. Values without a mark were called inactive. The source made the active and inactive calls. Rule as the data show it: active = activation above about 45%; inactive = the rest.

biological target: Neuropeptide Y receptor type 1 (Homo sapiens) (UniProt P25929); assay: NPY-Y1 potentiators or agonists, confirmation, cell-based (AID 1546); settings: cell-based NPY-Y1 potentiator/agonist assay; at 3.6 µM; stronger effect = higher value;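 also: cells challenged with NPY at its EC10 plus isoproterenol stimulus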
Sequence (P25929 whole entry, looked up): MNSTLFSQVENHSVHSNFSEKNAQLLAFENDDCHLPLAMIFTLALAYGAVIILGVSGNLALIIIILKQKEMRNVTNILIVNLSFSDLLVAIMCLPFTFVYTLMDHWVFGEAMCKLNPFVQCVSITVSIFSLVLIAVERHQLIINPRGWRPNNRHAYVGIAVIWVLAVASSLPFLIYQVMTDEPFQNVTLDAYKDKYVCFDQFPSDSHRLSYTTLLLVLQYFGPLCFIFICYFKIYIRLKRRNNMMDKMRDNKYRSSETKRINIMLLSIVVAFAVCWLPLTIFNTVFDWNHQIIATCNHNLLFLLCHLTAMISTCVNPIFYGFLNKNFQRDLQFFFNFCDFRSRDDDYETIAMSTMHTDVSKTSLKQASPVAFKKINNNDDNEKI

Row | Structure (SMILES) | activation
1 | O=[N+]([O-])c1cc(Cl)cc(/C=N/NC(=S)Nc2cc(S(=O)(=O)N3CCOCC3)ccc2Cl)c1O | 72.1% (active)
2 | Cc1cccc(OCC(O)CN2CCN(CCN3C(=O)c4cccc5cccc(c45)C3=O)CC2)c1C (stereo unspecified) | 63.5% (active)
3 | CC1=C/C(=N\OS(=O)(=O)c2ccccc2)C=CC1=O | 7.41%
4 | O=C1/C(=C/c2coc3ccc(O)cc3c2=O)SC(=S)N1c1ccccc1 | 26.1%
5 | CSc1nc(-c2ccco2)nn1C(=O)c1ccccc1Cl | 31.6%
6 | O=C(Nc1ccccc1C(F)(F)F)c1cc(-c2ccc(O)cc2)on1 | 2.15%
7 | O=C(c1cccs1)N1CCN(C(=O)N2CCOCC2)CC1 | -4.4%
8 | COC(=O)c1ccc(NC(=O)CN(c2ccc(C)cc2)S(=O)(=O)c2c(C)n[nH]c2C)cc1 | 43%
9 | CN1C(=O)c2ccccc2C(C(=O)NCCCN2CCCC2)C1c1c[nH]c2ccccc12 (stereo unspecified) | 7.17%
10 | CCn1c2ccccc2c2cc(NC(=O)Nc3ccc([N+](=O)[O-])cc3C)ccc21 | 26.1%
11 | N#Cc1ccc(C(=O)Nc2nc(-c3cccs3)c(C(=O)C(F)(F)F)s2)cc1 | -50.3%
12 | O=C(Nc1ccc2c(c1)CCC2)c1cccc(S(=O)(=O)Nc2ccccc2Cl)c1 | 5.62%
13 | Cc1ccccc1NCC(=O)N/N=C\c1ccc([N+](=O)[O-])s1 | 34.6%
14 | CC(=O)c1ccc(NC(=O)C2CC(=O)Nc3nc4ccccc4n32)cc1 (stereo unspecified) | 38.7%
15 | COCCn1nnnc1C(c1ccccc1Cl)N1CCN(c2ccccc2OC)CC1 (stereo unspecified) | -14.9%
16 | COC(=O)c1sc(-c2ccc(C(C)(C)C)cc2)cc1NC(=O)/C=C/C(=O)O | 40.8%
